Screening data (PubChem BioAssay)
A3G deaminase: inhibitors of human APOBEC3G DNA deaminase. inhibition, % at 20 µM. 330,000 tested, 0.28% active. recombinant A3G, ssDNA deamination FAM/TAMRA fluorescence. Q9HC16;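 active = inhibition of at least 40% at 20 µM, with no more than 30% in the related APOBEC3A deaminase screen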;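 note: plate controls were DMSO wells with A3G for no effect and wells lacking A3G enzyme for full effect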
PABP1 MLLE inh: blocks PAM2 peptide binding to the PABP1 MLLE domain. GST-MLLE / FITC-PAM2 fluorescence polarization. 360,000 tested, 0.36% active. inhibition, % at 20 µM; in the data active = inhibition above about 35%, passing the limit was not always enough;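 note: plate controls were DMSO wells with GST-MLLE for no effect and wells lacking GST-MLLE protein for full effect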
Target sequence (P11940 whole entry, looked up, the tested form may be a part): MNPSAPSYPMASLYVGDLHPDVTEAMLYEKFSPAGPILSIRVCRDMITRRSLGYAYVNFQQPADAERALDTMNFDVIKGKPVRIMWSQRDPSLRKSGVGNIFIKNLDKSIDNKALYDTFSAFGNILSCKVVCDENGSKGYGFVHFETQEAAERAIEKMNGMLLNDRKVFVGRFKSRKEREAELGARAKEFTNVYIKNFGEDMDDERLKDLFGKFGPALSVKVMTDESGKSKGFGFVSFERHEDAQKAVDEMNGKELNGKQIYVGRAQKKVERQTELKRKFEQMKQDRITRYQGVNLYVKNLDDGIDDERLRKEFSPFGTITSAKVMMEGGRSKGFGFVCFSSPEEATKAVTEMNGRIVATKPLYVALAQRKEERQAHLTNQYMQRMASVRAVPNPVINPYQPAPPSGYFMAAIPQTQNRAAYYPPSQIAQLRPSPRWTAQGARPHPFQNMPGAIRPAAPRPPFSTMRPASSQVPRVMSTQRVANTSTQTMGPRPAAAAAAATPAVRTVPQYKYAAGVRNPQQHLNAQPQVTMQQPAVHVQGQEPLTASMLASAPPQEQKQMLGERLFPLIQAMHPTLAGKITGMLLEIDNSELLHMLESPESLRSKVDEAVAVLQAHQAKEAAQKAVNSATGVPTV
PABP FP inh: blocks human PABP binding to poly(A) RNA | fluorescence polarization | P11940 | calls only at 35 µM | 290,000 tested, 1% active | AID 2014;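 note: calls also rest on retests at 20 µM and on dose response follow-up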
eIF4H inh: inhibitors of RNA binding by human eIF4H; Q15056; 290,000 tested, 0.94% active; eIF4H fluorescence polarization binding assay; inhibition, % at 35 µM;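 note: calls also rest on retests at 20 µM and on dose response follow-up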
PHOSPHO1 inh: blocks human PHOSPHO1 phosphatase activity; Q8TCT1; recombinant PHOSPHO1, absorbance phosphatase assay; inhibition, % at 13.3 µM; 290,000 tested, 1.1% active; in the data active = inhibition above about 60%
APOBEC3A inh: human APOBEC3A DNA deaminase inhibition | P31941 | recombinant A3A, FAM/TAMRA ssDNA deamination fluorescence | inhibition, % at 20 µM | 330,000 tested, 0.41% active | AID 493011;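 active = at least 40% inhibition at 20 µM here, with at most 30% in a related deaminase screen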;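 note: plate controls were A3A with DMSO for no effect and wells lacking A3A enzyme for full effect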
The depositor's hits bear a star; i = inactive; u = inconclusive; x = no result shown; + = active, no number. Only some compounds are listed: those with a hit (about 2.6% of all), similar ones and a draw of the others. Unless noted, the rule behind the calls is not given here.

SMILES	A3G deaminase	PABP1 MLLE inh	PABP FP inh	eIF4H inh	PHOSPHO1 inh	APOBEC3A inh
O=C(NC(Cc1ccccc1)C(=O)O)c1ccc(S(=O)(=O)N2CCCCC2)cc1 (stereo unspecified)	-3.2	-3.5	i	-2.6	-2.0	-0.5
CCN(CCNC(=O)CN(C)S(=O)(=O)c1cccc2nsnc12)c1ccccc1	-3.1	0.7	i	-4.9	64.4*	-5.6
COc1cc2c(cc1OC)CN(c1ccc(F)cc1[N+](=O)[O-])CC2	-7.8	19.2	i	-1.8	24.8	0.3
CNc1cccccc1=S	67.7	48.9*	+	101.0*	75.7*	37.3
CCOC(=O)C1CCN(C(=O)c2ccc3c(c2)NC(=O)/C(=C/c2ccccc2)S3)CC1	-5.7	24.3	i	1.4	54.3	-4.5
CCOC(=O)C1=C(C)Nc2sc(C(=O)c3ccc(C)cc3)c(N)c2C1c1ccc(C(=O)OC)cc1 (stereo unspecified)	-9.9	9.6	+	86.6	-4.9	-2.4
C=CCSc1nnc(NC(=O)c2cn(CC)c3nc(C)ccc3c2=O)s1	-10.9	-99.6	+	48.8	29.9	2.9
COc1cc(NC(C)CCCNC(C)C)c2ncccc2c1OC (stereo unspecified)	x	43.8*	x	x	x	x
Cc1ccccc1NCc1nc2ccccc2n1C	-1.6	7.3	i	-1.0	x	-3.6
O=C1CCc2cc(NS(=O)(=O)c3ccc([N+](=O)[O-])cc3)cc3c2N1CCC3	-3.4	10.8	x	x	x	-4.2
CN(C)S(=O)(=O)NCc1ccc2c(c1)OCO2	-1.9	-3.1	i	-14.6	-10.1	-3.9
CC1Sc2ccc(S(=O)(=O)CCC(=O)N3CCc4ccccc43)cc2NC1=O (stereo unspecified)	-3.8	-7.8	i	4.0	27.6	-1.9
COc1cccc(C(=O)N2CCC(n3nccc3NC(=O)C(OC)c3ccccc3)CC2)c1 (stereo unspecified)	-0.5	5.3	i	0.5	52.7	-0.3
CCCCCn1c(N)c(-c2nc3ccccc3o2)c2c([N+](=O)[O-])nn(C)c(=O)c21	x	1.1	i	74.2*	-35.5	x
O=C(c1cc(C2CC2)nn1-c1ccccc1)N1CCN(S(=O)(=O)c2ccccc2)CC1	-1.6	-28.9	x	x	x	34.4
COc1cc(/C=C2\NC(=O)NC2=O)cc(Br)c1OC	-16.0	-8.3	i	-5.5	28.6	-4.6
CCCc1c(C(=O)N/N=C(\C)CCc2ccccc2)nnn1-c1nonc1N	14.0	-1.4	i	-10.8	67.0*	0.5
O=c1c2ccccc2nc2n1CCC2	-6.4	8.0	i	-12.2	22.4	-4.3
C#CCOCCOCCOCCNc1nc(N2CCN(C(=O)[C@H](CCCCN)n3cc(CC(C)O)nn3)CC2)nc(N2CCN(C(=O)[C@H](CCCCN)n3cc(CC(C)O)nn3)CC2)n1 (stereo partly specified)	11.2	6.5	x	x	x	3.0
Cc1cc2ncn(-c3ncccc3[N+](=O)[O-])c2cc1C	-0.1	60.6*	i	-10.4	4.0	0.1
N#Cc1c(N)sc(=S)c2c1CCN(Cc1ccccc1)C2	53.0*	x	i	u	47.3	-2.3
Cc1ccnc2nc(C(=O)OCC(=O)N(C)C3CCCCC3)nn12	x	9.8	x	x	x	x
NC(=O)c1cc(S(=O)(=O)Nc2ccccc2)cs1	-5.3	-2.5	i	0.0	x	-4.0
CCN(CC)S(=O)(=O)c1ccc(N2CC(C(=O)NCc3ccco3)CC2=O)cc1 (stereo unspecified)	x	3.3	x	x	x	x
CCOC(=O)C1=C(C)NC2=C(C(=O)CC(C)(C)C2)C1c1cccc(C)n1 (stereo unspecified)	0.6	-1.5	i	6.1	31.9	-3.5
SMILES	A3G deaminase	PABP1 MLLE inh	PABP FP inh	eIF4H inh	PHOSPHO1 inh	APOBEC3A inh
COC(=O)C(C)N1C(=O)S/C(=C\c2cc(C)n(-c3ccccn3)c2C)C1=O (stereo unspecified)	-4.8	-84.2	i	118.6	23.7	3.8
CCCn1c(C)cc(C(=O)COc2ccc(C)nc2[N+](=O)[O-])c1C	-6.1	-1.6	+	69.0*	1.1	-6.6
Nn1c(-c2cccc([N+](=O)[O-])c2)nc2ccccc2c1=O	-7.2	7.6	i	-6.9	36.0	-8.6
CC1(C)CC(=O)C2=C(C1)Nc1ccccc1NC2c1ccc(F)c(F)c1 (stereo unspecified)	-8.2	-2.8	i	4.3	2.8	1.0
Oc1ccc2ccccc2c1CN1CCOCC1	-6.3	15.1	i	-1.7	74.5*	-4.8
OC1c2c(F)cccc2N=C2CCCCCN21 (stereo unspecified)	x	11.1	x	x	x	x
COc1ccc2c(c1)c(=O)oc1c(C)c(OC(C)C(=O)N[C@@H](Cc3c[nH]c4ccc(O)cc34)C(=O)O)ccc12 (stereo partly specified)	6.5	2.4	+	81.9*	18.2	8.0
